Bioassay records deposited in PubChem BioAssay by National Center for Advancing Translational Sciences (NCATS).
HT1080NT lethal: kills 2HG-producing HT-1080-NT fibrosarcoma cells; HT-1080-NT fibrosarcoma viability, CellTiter-Glo ATP luminescence, 48 h; Potency, µM (series often up to 46.1 µM), hits mostly cytotoxic; 360,000 tested, 1.6% active; AID 686970;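 further: NT is the 2HG producing partner of a matched IDH1 knockdown line; nearly all actives have a fitted effect of over 55% in size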
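750 cells/well, RPMI + 5% FBS; 2 h settle, compound pin-transfer, 48 h at 37 degrees C. CellTiter-Glo 10 min RT, luminescence. Normalized to DMSO and media-only wells.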
KB-3-1 cytotox: kills parental KB-3-1 adenocarcinoma cells; KB-3-1 viability, CellTiter-Glo ATP luminescence, 72 h; Potency, µM (top dose mostly 46.1 µM), most hits filed as cytotoxic; 400,000 tested, 1.4% active; further: nearly all actives have a fitted effect of over 60% in size
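Cytotoxicity measured as CellTiter-Glo luminescence after 72 h at 37 C. Compound titrations were pinned onto drug-naive KB-3-1 parental adenocarcinoma cells grown in DMEM with 10% FBS, and normalized data fitted to concentration-response curves.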
HT1080 IDH1KD tx: toxicity to HT-1080 IDH1 knockdown cells (counter line) | 360,000 tested, 2% active | HT-1080 IDH1 knockdown viability, ATP luminescence, 48 h | Potency, µM (series often up to 46.1 µM), actives largely listed as cytotoxic
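Viability of IDH1-knockdown HT-1080 fibrosarcoma cells was assessed by CellTiter-Glo after 48 h at 37 °C with titrated compound; concentration-effect curves were classified by fit quality and response size.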
KB-V1 cytotox: KB-V1 MDR subline cytotoxicity | Potency, µM (highest dose often 46.1 µM), hits mostly cytotoxic | AID 1347076 | KB-V1 MDR cells viability, CellTiter-Glo, 72 h | 400,000 tested, 3.4% active; further: nearly all actives have a fitted effect of over 60% in size
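Cytotoxicity via CellTiter-Glo luminescence after 72 h compound exposure at 37 degrees C. Cells: drug-selected KB-V1 line, DMEM phenol-red free plus 10% FBS. Compounds tested at multiple concentrations; normalized data fitted to concentration-effect curves.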
MCF10A rereplic: induces DNA re-replication in MCF 10a normal breast cells; MCF 10A DNA re-replication, Hoechst nuclear intensity, 48 h; Potency, µM (titrated, usually from 46.1 µM), actives largely listed as activators; 350,000 tested, 2.9% active; AID 624296; further: nearly all actives have a fitted effect of over 50% in size
SW480 rerep: DNA re-replication induction in SW480 cells | Potency, µM (doses to about 46.1 µM), most hits filed as activators | SW480 DNA re-replication, Hoechst DNA content imaging, 48 h | 340,000 tested, 1.8% active; further: nearly all actives have a fitted effect of over 55% in size
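Image-based read-out: total Hoechst fluorescence of nuclei (405 nm excitation, 500-530 nm emission), with hits raising the fraction of high-intensity nuclei. SW480 colon cells incubated 48 hr with compounds at 37 C.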
Large screens that a line does not name were inactive. In the library only some 7.9% were active in any assay of this set; here they are far more common. The call rests on the fitted dose curve; in most records, active means well fitted curve in the direction sought with a large enough effect; inconclusive means small, poorly fitted or top-dose-only effect, or another doubt; inactive means no such curve, though single readings can be large; an effect the other way counts as inactive or inconclusive.

c1ccc(NNC2=NCCCCC2)cc1	HT1080NT lethal inconclusive, KB-3-1 cytotox inconclusive, HT1080 IDH1KD tx 4.11µM
Cc1oc(-c2ccc(Cl)cc2)nc1CN1CCCC(C(=O)NCCCN2CCOCC2)C1 (stereo not given)	KB-3-1 cytotox inconclusive, HT1080 IDH1KD tx inconclusive, KB-V1 cytotox 18µM, MCF10A rereplic inconclusive
Cc1cc(C)c2cc(CN(Cc3ccco3)C(=O)NCc3ccccc3)c(=O)[nH]c2c1	KB-3-1 cytotox inconclusive, MCF10A rereplic inconclusive, SW480 rerep inconclusive
CCOC(=O)c1cnc2ccc(OC)cc2c1Nc1cccc(C(C)=O)c1	none (no result: HT1080NT lethal, HT1080 IDH1KD tx, MCF10A rereplic, SW480 rerep)
COc1ccccc1OCCCOc1ccc(C)cc1Br	MCF10A rereplic inconclusive
O=C(Nc1ccc(Br)cc1F)c1sccc1-n1cccc1	HT1080 IDH1KD tx inconclusive
CCN(C1CCCCC1)S(=O)(=O)c1ccc(S(=O)(=O)N(CC(=O)Nc2ccccc2)C2CC2)cc1	KB-V1 cytotox 6.5µM
N#Cc1cc2c(=O)n3ccccc3nc2n(-c2nnc(SCc3ccccc3)s2)c1=O	none (no result: HT1080NT lethal, HT1080 IDH1KD tx, MCF10A rereplic, SW480 rerep)
Cc1cc(C)nc(-n2nc(C)cc2NC(=O)CNCc2ccccc2)n1	KB-V1 cytotox inconclusive
Cn1c2ccccc2c(=O)c2ccc(Cl)cc21	KB-3-1 cytotox inconclusive, KB-V1 cytotox 13µM (no result: MCF10A rereplic, SW480 rerep)
CCN(CC)S(=O)(=O)c1ccc(N2CCOCC2)c(NC(=O)c2cc3ccccc3oc2=O)c1	KB-V1 cytotox inconclusive
CCCCNC(=O)c1cc2c(-c3ccc(Cl)cc3)nn(C)c2s1	MCF10A rereplic inconclusive
Cn1c2ccccc2c(=O)c2c(=O)n(C3CCCCC3)c(-c3cccs3)nc21	KB-3-1 cytotox inconclusive, KB-V1 cytotox 11.6µM, MCF10A rereplic inconclusive
O=C(COC(=O)c1ccccc1-c1ccccc1[N+](=O)[O-])c1ccccc1	none
Cc1ccc(C(=O)Nc2ccccc2C(=O)NCc2cccnc2)cc1	none
Cc1ccc(S(=O)(=O)NCCC(=O)N2CC(C)OC(C)C2)cc1 (stereo not given)	none
CC(N)c1csc(NC(=O)c2cc(C(C)(C)C)nn2Cc2ccccc2)n1 (stereo not given)	HT1080NT lethal 18.4µM, KB-3-1 cytotox inconclusive, HT1080 IDH1KD tx inconclusive, KB-V1 cytotox inconclusive (no result: MCF10A rereplic, SW480 rerep)
COc1ccc(NC(=O)N(Cc2cc3cc(C)ccc3[nH]c2=O)CC2CCCO2)cc1 (stereo not given)	MCF10A rereplic inconclusive, SW480 rerep inconclusive
O=C(NCC1CCCO1)c1cccc(Oc2ccccc2)c1 (stereo not given)	none
CC(=O)c1cccc(NC(=O)c2ccc(N(Cc3ccccc3)S(C)(=O)=O)cc2)c1	KB-3-1 cytotox inconclusive, KB-V1 cytotox 21µM
CCC[C@@H](CN1CCC[C@H]1CN1C(N)=NC[C@@H]1Cc1ccccc1)N1C[C@@H]([C@H](C)CC)N(CCCC2CCCC2)C1=N	HT1080NT lethal inconclusive, KB-3-1 cytotox inconclusive, HT1080 IDH1KD tx inconclusive, MCF10A rereplic 18µM, SW480 rerep inconclusive
Cc1oc2ccc(OS(C)(=O)=O)cc2c1C(=O)OC(C)C	KB-V1 cytotox 13µM
Cc1cccc(-c2cc3nc(C)cc(NCCCN(C)C)n3n2)c1	HT1080NT lethal inconclusive, HT1080 IDH1KD tx inconclusive, MCF10A rereplic inconclusive
CCOC(=O)c1sc(NC(=O)CSc2nnnn2-c2ccccc2)c(C(=O)OCC)c1C	none
CC(=O)c1c(O)c(C)c(O)c2c1OC1=CC(=O)C(C(C)=O)C(=O)[C@@]12C (stereo not given in full)	KB-3-1 cytotox inconclusive, MCF10A rereplic 3.7µM
CN(C1CCCCC1)S(=O)(=O)c1ccc(=S)[nH]c1	KB-V1 cytotox 15µM
CC(Nc1nc(-c2ccncc2)nc2ccccc12)c1ccccc1 (stereo not given)	SW480 rerep inconclusive
CC1Sc2n(c3ccccc3[n+]2C)N=C1c1ccccc1 (stereo not given)	KB-3-1 cytotox 7.3µM, HT1080 IDH1KD tx 7.3µM
Cc1cc(S(=O)(=O)Nc2ccc3ccccc3c2)c(C)s1	HT1080NT lethal 13µM, KB-3-1 cytotox inconclusive, HT1080 IDH1KD tx 14µM, KB-V1 cytotox 3.3µM, MCF10A rereplic 6.5µM, SW480 rerep inconclusive
C=CCOc1ccc(C2N3CC4(C)CN2CC(CCC)(C3)C4=O)cc1 (stereo not given)	MCF10A rereplic inconclusive
N/C(=N\O)c1cn(Cc2ccccc2Cl)c2ccccc12	HT1080NT lethal inconclusive
C=CCOc1c(Cl)cc(C(=S)N2CCCC2)cc1OCC	HT1080NT lethal inconclusive, KB-3-1 cytotox 6.5µM, HT1080 IDH1KD tx 9.2µM, KB-V1 cytotox 9.2µM, MCF10A rereplic 12µM, SW480 rerep inconclusive
Cc1ccccc1NC(=O)CCCCC(=O)Nc1ccccc1C	SW480 rerep inconclusive
COc1ccc(OC)c(C2=NOC(C(=O)N3CCCc4ccccc43)C2)c1 (stereo not given)	KB-V1 cytotox 16µM, MCF10A rereplic inconclusive
CSc1nnc(COc2ccc(C)cc2)n1N	none
O=C(Nc1ccc2[nH]c(=S)sc2c1)c1ccccc1	KB-3-1 cytotox inconclusive
Cc1cc(Br)cc(Cl)c1OCC(=O)NC(=O)NCc1ccccc1	MCF10A rereplic 18µM
CCCn1c(SCC(=O)c2ccc3c(c2)NC(=O)CO3)nc2ccccc21	HT1080NT lethal inconclusive, MCF10A rereplic inconclusive
CCn1cc(S(=O)(=O)c2ccc(Cl)cc2)c(=O)c2cc(OC)ccc21	KB-V1 cytotox 15µM
Cc1nc2ccc([N+](=O)[O-])cc2c(=O)n1Cc1ccc(Cl)cc1	KB-V1 cytotox inconclusive
CN(C(=O)CN1CCN(c2ccccc2F)CC1)C1CCCc2ccccc21 (stereo not given)	MCF10A rereplic inconclusive
COc1cc(C2C(C#N)=C(N)Oc3cc4c(cc32)OCO4)cc(OC)c1OC (stereo not given)	HT1080NT lethal 0.037µM, KB-3-1 cytotox 0.0052µM, HT1080 IDH1KD tx 0.029µM, KB-V1 cytotox 0.23µM, MCF10A rereplic inconclusive, SW480 rerep inconclusive
CCn1cc(C(=O)OCC(=O)Nc2cccc(S(=O)(=O)N3CCOCC3)c2)c(=O)c2ccc(C)nc21	KB-V1 cytotox 8.2µM
CCN(CC1COc2ccccc2O1)C(=O)CN1C(=O)NC(C)(c2ccc(C)cc2)C1=O (stereo not given)	KB-V1 cytotox inconclusive
C[C@H]1c2cccc(O)c2C(=O)C2C(=O)C3(O)C(=O)C(C(N)=O)C(=O)[C@@H](N(C)C)[C@@H]3[C@@H](O)[C@@H]21 (stereo not given in full)	HT1080NT lethal inconclusive, HT1080 IDH1KD tx inconclusive, SW480 rerep 6.31µM
CCc1ccccc1NC(=O)Cn1nnc(C(=O)NCc2cccc(OC)c2)c1N	KB-3-1 cytotox 7.3µM, HT1080 IDH1KD tx inconclusive, KB-V1 cytotox inconclusive, MCF10A rereplic 7.3µM, SW480 rerep inconclusive
O=C(/C=C/c1ccco1)Nc1cccc(NC(=O)/C=C/c2ccco2)n1	MCF10A rereplic inconclusive
CC(C)Oc1ccc(C(=O)CCN2CCCCC2)cc1	MCF10A rereplic 23.1µM, SW480 rerep inconclusive
O=C(NC1CCCC1)C1CCC(CNS(=O)(=O)c2cccs2)CC1 (stereo not given)	none
